12-LOX inh – Primary qHTS assay for inhibitors of human arachidonate 12S-lipoxygenase (ALOX12): Round 2 | Polyunsaturated fatty acid lipoxygenase ALOX12 (Homo sapiens), P18054 | Potency, µM (doses to about 108 µM), without a hit: at the top dose activity change, negative = inhibition, most hits filed as inhibitors | purified 12hLO, xylenol orange hydroperoxide absorbance | 580,000 compounds, 1.1% hits; further: on the % scale 0 is the no-effect control and ±100 the full control effect
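Purified human 12hLO (150 nM final) in 25 mM Hepes, 0.01% Triton X-100, pH 7.0 was preincubated 15 min at room temperature with compound. Then 40 uM arachidonic acid was added, 30 min. Hydroperoxide was read by Fe-XO absorbance ratio 573/405 nm.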
VDR inhibitor – Inhibitors of the vitamin D receptor (VDR): qHTS; VDR-SRC2-3 peptide fluorescence polarization, 2 h; Vitamin D3 receptor (Homo sapiens), P11473; 400,000 compounds, 0.93% hits; AID 504847, 2011; Potency, µM, inactives show max response, negative = inhibition, hits mostly inhibitors; further: on the % scale 0 is the no-effect control and ±100 the full control effect
Target sequence (P11473 whole entry, looked up): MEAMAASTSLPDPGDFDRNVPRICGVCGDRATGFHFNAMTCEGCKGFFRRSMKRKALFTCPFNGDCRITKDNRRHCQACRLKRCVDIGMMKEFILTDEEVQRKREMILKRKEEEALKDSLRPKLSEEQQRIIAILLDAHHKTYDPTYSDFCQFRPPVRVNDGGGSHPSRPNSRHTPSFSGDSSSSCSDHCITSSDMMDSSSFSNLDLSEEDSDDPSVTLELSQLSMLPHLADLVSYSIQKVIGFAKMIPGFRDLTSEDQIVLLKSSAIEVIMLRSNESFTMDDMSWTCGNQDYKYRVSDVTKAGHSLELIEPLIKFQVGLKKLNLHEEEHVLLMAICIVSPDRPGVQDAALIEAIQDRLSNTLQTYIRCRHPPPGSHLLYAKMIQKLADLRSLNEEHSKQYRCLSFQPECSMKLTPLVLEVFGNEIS
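Compounds are added to VDR with labelled SRC2-3 coactivator peptide and held 2 h at room temperature. Inhibition of the VDR–peptide interaction is then read as a change in fluorescence polarization.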
G9a block – qHTS Assay for Inhibitors of Histone Lysine Methyltransferase G9a | Histone-lysine N-methyltransferase EHMT2 (Homo sapiens), Q96KQ7 | G9a H3K9 monomethylation, AlphaScreen, 2 h | Potency, µM (highest dose often 102 µM), without a hit: at the highest dose activity, negative = inhibition, hits mostly inhibitors | 350,000 compounds, 8.8% hits | AID 504332, 2011; further: on the % scale 0 is the no-effect control and ±100 the full control effect; nearly all actives have a fitted effect of over 75% in size
Target sequence (Q96KQ7 913-1193 limits assumed): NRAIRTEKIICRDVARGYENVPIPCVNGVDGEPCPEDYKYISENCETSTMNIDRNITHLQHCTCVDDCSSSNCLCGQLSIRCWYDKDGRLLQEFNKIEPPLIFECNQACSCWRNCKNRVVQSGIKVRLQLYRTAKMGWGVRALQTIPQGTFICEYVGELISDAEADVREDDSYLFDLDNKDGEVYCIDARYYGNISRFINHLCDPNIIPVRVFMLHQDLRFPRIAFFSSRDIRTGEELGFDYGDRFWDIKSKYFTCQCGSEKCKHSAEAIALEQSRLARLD
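Chemiluminescent proximity detection of H3K9 monomethylation, read after 10 min bead incubation in the dark. Reaction: 20 nM G9a, 500 nM biotin-H3K9 peptide, 20 uM SAM cofactor, 2 h, room temperature, following 15 min enzyme-compound preincubation.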
Sfp inh – qHTS Assay for Inhibitors of Bacillus subtilis Sfp phosphopantetheinyl transferase (PPTase); 4'-phosphopantetheinyl transferase ffp (Bacillus subtilis), Q9F4F7; Biochemical Sfp PPTase activity, qHTS; Potency, µM, for inactives: largest response in the series, negative = inhibition, most hits filed as inhibitors; 310,000 compounds, 3.5% hits; AID 1490, 2009;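 further: the enzyme is Sfp with the accession as filed and its product quenches rhodamine fluorescence; 0% = enzyme reaction without inhibitor and -100% = no enzyme wells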
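Sfp 15 nM + cpd, 15 min RT; start w/ rhodamine-CoA 5 uM, BHQ-2-YbbR 12.5 uM (final); 50 mM Hepes pH 7.6, 10 mM MgCl2, 0.01% NP-40, 0.01% BSA; read 525/598 nm at 0 and 30 min.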
Glioma ERSR ind – qHTS for Inducers of the Endoplasmic Reticulum Stress Response (ERSR) in Human Glioma: qHTS; Potency, µM, without a hit: top-dose activation, hits mostly activators; U87-MG GRP78 promoter luciferase reporter, 16 h; AID 602332, 2012; 420,000 compounds, 0.02% hits; further: series mostly up to about 76 µM; % of control where 0% means no effect; nearly all actives have a fitted effect of over 35% in size
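ERSR induction read as luciferase luminescence (Bright-Glo, 10 min at room temperature) in stably transfected human U87-MG glioma cells exposed to compounds for 16 h, using GRP78 as sensor.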
The depositor's hits bear a star; u = inconclusive; x = no result given; [ ] = another dose, or the depositor's remark. Many of the other results were omitted from the sample, so hits are more common in it than they were. The call rests on the fitted dose curve; in most records, active means well fitted curve in the direction sought with a large enough effect; inconclusive means small, poorly fitted or top-dose-only effect, or another doubt; inactive means no such curve, though single readings can be large; an effect the other way counts as inactive or inconclusive. Potency means the concentration at half of the fitted maximal effect.

SMILES | 12-LOX inh | VDR inhibitor | G9a block | Sfp inh | Glioma ERSR ind
CN(C)CCNc1nc2sc3c(c2c(=O)n1CCc1ccccc1)CCCCC3 | u | -24.5% | 39.8µM* | -18.0% | -9.6%
N#CCCCS(=O)(=O)c1nnnn1-c1ccc(F)cc1Br | x | 44.7µM* | x | 7.5% | x
c1ccc(COc2ccc(CNCc3cccs3)cc2)cc1 | u | 18.9% | 14.3% | 56.2µM* | 2.7%
CS(=O)(=O)N1N=C(c2ccco2)CC1c1ccc(Cl)cc1 (stereo not given) | u | -6.3% | 50.1µM* | -4.6% | 1.8%
Cc1cc(C)cc(Nc2nc(-c3ccc(S(=O)(=O)N4CCCC4)cc3)cs2)c1 | -25.3% | -17.1% | u | 2.6% | -6.4%
O=C(COc1cccc(Br)c1)Nc1ccc2[nH]ncc2c1 | 4.1% | x | x | x | x
CSCCC(NS(=O)(=O)c1ccc2c(c1)oc(=O)n2C)C(=O)Nc1cc(C)cc(C)c1 (stereo not given) | -20.9% | x | x | x | x
Cc1cc(Br)c2c(c1)/C(=C/C(=O)c1cccs1)C(=O)N2 | u | u | u | -15.7% | u
CCC(CC)c1nnc(NC(=O)C2CC(=O)N(C3CCCC3)C2)s1 (stereo not given) | u | -21.8% | 11.2µM* | 50.1µM* | -3.8%
O=C(O)CC1(CC(=O)N2CCC(Cc3ccccc3)CC2)CCCC1 | -38.2% | x | x | x | x
CCN(C(=O)CSc1nnc(-c2ccc(F)cc2)n1C)C1CCS(=O)(=O)C1 (stereo not given) | 0.2% | 8.9% | x | x | -4.5%
O=C(NCc1n[nH]c(=S)n1-c1ccccc1Cl)c1ccc(S(=O)(=O)N2CCCCC2)cc1 | 18.0% | 8.7% | 10µM* | -3.2% | 0.4%
COc1ccc(CN2CCNC(=O)C2CC(=O)NC2CCCC2)c(C)c1C (stereo not given) | -7.8% | u | 44.7µM* | -4.5% | -4.3%
CC(=O)N1CCc2cc(Br)cc(S(=O)(=O)N3CCC(C(=O)O)CC3)c21 | -18.9% | -9.6% | 50.1µM* | 19.7% | -5.1%
O=C(c1ccc(C(F)(F)F)cc1)N1CCC2(CC1)C(=NC1CCCCC1)NC(=O)N2c1cccnc1 | 13.6%[6.33 µM] | x | x | x | x
CCCS(=O)(=O)Nc1ccc(N2CCCCC2)c(S(=O)(=O)Nc2ccccc2OC)c1 | 31.6µM* | -20.9% | 11.2µM* | x | -4.4%
CCCOc1nc2ccccc2nc1N1CCC(C(=O)NCc2ccccc2C)CC1 | -7.8% | x | x | x | x
CCOc1cc(/C=C/C(=O)c2ccc(OC)c(CN3CCOCC3)c2)cc(Br)c1O | -17.3% | -20.2% | 44.7µM* | -1.0% | 3.3%
COc1ccc(CC(=O)NNC(=O)c2ccc(NC(C)=O)cc2)cc1 | 3.3% | -5.2% | 44.7µM* | 13.9% | 3.2%
COc1cc(/C=N/NC(=O)C23CC4CC(CC(C4)C2)C3)cc(Br)c1O | -13.4% | -9.9% | u | -13.9% | -1.6%
O=S(=O)(Nc1ccc(Br)cc1)c1cccc2nonc12 | 14.6% | -9.4% | 79.4µM* | 15.3% | 3.2%
CCOc1ccc(Br)cc1C(=O)Oc1ccc(C)cc1Br | 1.2% | x | x | x | x
COc1ccc(CN2C=C(C(=O)OCc3nc(C4CCCCC4)no3)C(C)=NS2(=O)=O)cc1 | 4.1% | x | x | x | x
CCCN(C(=O)Cc1coc2cc(C)c(C)cc12)c1c(N)n(Cc2ccccc2)c(=O)[nH]c1=O | -15.1% | -9.9% | -30.1% | x | 0.8%
O=S(=O)(c1ccc(=S)[nH]c1)N1CCCCC1 | 99.4% | -15.6% | 0.794µM* | x | -3.5%
SMILES | 12-LOX inh | VDR inhibitor | G9a block | Sfp inh | Glioma ERSR ind
COc1cc(C)cc2oc(=O)c(CC(=O)Nc3nc(CC(=O)O)cs3)c(C)c12 | -3.0% | x | x | x | x
O=C(CSc1nnc(-c2ccco2)n1CC1CCCO1)c1ccc(F)cc1 (stereo not given) | -14.7% | -28.7% | 44.7µM* | 50.1µM* | -5.1%
Cc1ccc(OCc2nc(C#N)c(NCc3ccco3)o2)cc1 | u | 6.4% | 50.1µM* | -7.4% | 0.7%
CCCc1nnc2sc(COc3ccccc3OCC)nn12 | 7.9% | x | x | x | x
Cc1c(Cn2ccnc2-c2cc(C#CCO)cs2)oc2ccccc12 | 89.2% | x | x | x | x
Cn1c(=O)c2c([nH]c(=S)n2Cc2ccc(Cl)cc2)n(C)c1=O | u | 79.4µM* | 1.26µM* | 20µM* | -3.0%
O=C(Cn1ccc2ccc(Cl)cc21)NCC1CCC(C(=O)O)CC1 (stereo not given) | -20.6% | x | x | x | x
O=[N+]([O-])c1cc(Cl)c2cccnc2c1O | u | -4.7% | 35.5µM* | 4.8% | -2.2%
O=C(Nc1sc2ccccc2c(=O)c1-c1ccc2c(c1)OCO2)c1ccc(F)cc1 | -13.1% | x | x | x | x
CCOC(=O)C1=C(C)NC(=S)NC1c1ccc(-c2ccc(Cl)cc2)o1 (stereo not given) | 31.6µM* | -21.4% | u | 14.1µM* | -3.2%
CC(=O)C(Cc1ccc(Br)cc1)C(=O)c1ccccc1 (stereo not given) | -24.0% | x | x | x | x
Cc1c(C(N)=O)sc(N)c1C(=O)OC(C)C | -18.2% | -6.2% | 39.8µM* | -17.9% | 0.7%
COc1ccc(-c2ccc(CCC(=O)O)n2-c2ccccc2C(F)(F)F)cc1 | -20.4% | -25.5% | u | x | -2.8%
O=S(=O)(NCCCn1ccc2ccccc21)c1cccc(F)c1 | -30.2% | x | x | x | x
C/C(=N\Nc1nc(-c2ccccc2)cs1)c1cccs1 | 44.7µM* | -14.9% | 5.01µM* | 56.2µM* | 4.9%
Cc1ccc(-c2cnc(CCC(=O)N(C)C(C)c3ccc(S(N)(=O)=O)cc3)o2)cc1 (stereo not given) | 5.4% | x | x | x | x
CC1C/C(=N/NC(=S)Nc2ccc(SC(F)F)cc2)CC(C)(C)C1 (stereo not given) | 28.2µM* | x | x | x | x
Cn1nc(-c2cccnc2)nc2c(=O)n(C)c(=O)nc1-2 | x | -8.1% | x | x | -8.6%
CCOc1ccc(C(=S)N2CCCC2)cc1OCC | u | -18.0% | 10µM* | 56.2µM* | -0.9%
Fc1ccc(C2=CC(c3ccc(Br)o3)n3ncnc3N2)cc1 (stereo not given) | x | u | 8.91µM* | -100.7% | 0.6%
O=C1CSC2(CCN(CCCN3c4ccccc4Sc4ccc(Cl)cc43)CC2)N1 | x | 1.2% | 17.8µM* | -13.9% | -5.4%
CC(C)Oc1ccc(CN2CCC(CO)(CN3CCCC3)CC2)cc1Cl | 4.3% | x | x | x | x
COc1cccc(C2CC3(CC(C)(C)NC(=S)N3)Oc3cc(O)ccc32)c1 (stereo not given) | u | -4.8% | u | -16.8% | -3.1%

Compound activity: PubChem BioAssay, National Center for Advancing Translational Sciences (NCATS)
